Screens: PubChem, National Center for Advancing Translational Sciences (NCATS)
A selection: hits, their analogues and other compounds. The true share with any hit is near 1.3%.
Pin1 inh = qHTS Assay to Find Inhibitors of Pin1. actives 0.009% (n = 390,000). Peptidyl-prolyl cis-trans isomerase NIMA-interacting 1 (Homo sapiens), Q13526. Potency, µM (highest dose often 115 µM), actives largely listed as inhibitors. Pin1 FP peptide displacement, HiFluor488, 10 min; active means well fitted inhibition curve with a large enough effect in the polarisation, with a control signal flat, not every such curve was filed as active; inconclusive means small, poorly fitted or top-dose-only effect, or effect the other way, or a change in a side signal; inactive means no such curve, though single readings can be large or run the other way; the % refers to the polarisation
WRN inhibitor = qHTS for Inhibitors of WRN Helicase; Bifunctional 3'-5' exonuclease/ATP-dependent helicase WRN (Homo sapiens), Q14191; WRN helicase unwinding, fluorescent forked duplex, kinetic; Potency, µM (titrated, usually from 114 µM), hits mostly inhibitors; actives 0.46% (n = 360,000); further: nearly all actives have a fitted effect of over 55% in size
Target sequence (Q14191 whole entry, looked up): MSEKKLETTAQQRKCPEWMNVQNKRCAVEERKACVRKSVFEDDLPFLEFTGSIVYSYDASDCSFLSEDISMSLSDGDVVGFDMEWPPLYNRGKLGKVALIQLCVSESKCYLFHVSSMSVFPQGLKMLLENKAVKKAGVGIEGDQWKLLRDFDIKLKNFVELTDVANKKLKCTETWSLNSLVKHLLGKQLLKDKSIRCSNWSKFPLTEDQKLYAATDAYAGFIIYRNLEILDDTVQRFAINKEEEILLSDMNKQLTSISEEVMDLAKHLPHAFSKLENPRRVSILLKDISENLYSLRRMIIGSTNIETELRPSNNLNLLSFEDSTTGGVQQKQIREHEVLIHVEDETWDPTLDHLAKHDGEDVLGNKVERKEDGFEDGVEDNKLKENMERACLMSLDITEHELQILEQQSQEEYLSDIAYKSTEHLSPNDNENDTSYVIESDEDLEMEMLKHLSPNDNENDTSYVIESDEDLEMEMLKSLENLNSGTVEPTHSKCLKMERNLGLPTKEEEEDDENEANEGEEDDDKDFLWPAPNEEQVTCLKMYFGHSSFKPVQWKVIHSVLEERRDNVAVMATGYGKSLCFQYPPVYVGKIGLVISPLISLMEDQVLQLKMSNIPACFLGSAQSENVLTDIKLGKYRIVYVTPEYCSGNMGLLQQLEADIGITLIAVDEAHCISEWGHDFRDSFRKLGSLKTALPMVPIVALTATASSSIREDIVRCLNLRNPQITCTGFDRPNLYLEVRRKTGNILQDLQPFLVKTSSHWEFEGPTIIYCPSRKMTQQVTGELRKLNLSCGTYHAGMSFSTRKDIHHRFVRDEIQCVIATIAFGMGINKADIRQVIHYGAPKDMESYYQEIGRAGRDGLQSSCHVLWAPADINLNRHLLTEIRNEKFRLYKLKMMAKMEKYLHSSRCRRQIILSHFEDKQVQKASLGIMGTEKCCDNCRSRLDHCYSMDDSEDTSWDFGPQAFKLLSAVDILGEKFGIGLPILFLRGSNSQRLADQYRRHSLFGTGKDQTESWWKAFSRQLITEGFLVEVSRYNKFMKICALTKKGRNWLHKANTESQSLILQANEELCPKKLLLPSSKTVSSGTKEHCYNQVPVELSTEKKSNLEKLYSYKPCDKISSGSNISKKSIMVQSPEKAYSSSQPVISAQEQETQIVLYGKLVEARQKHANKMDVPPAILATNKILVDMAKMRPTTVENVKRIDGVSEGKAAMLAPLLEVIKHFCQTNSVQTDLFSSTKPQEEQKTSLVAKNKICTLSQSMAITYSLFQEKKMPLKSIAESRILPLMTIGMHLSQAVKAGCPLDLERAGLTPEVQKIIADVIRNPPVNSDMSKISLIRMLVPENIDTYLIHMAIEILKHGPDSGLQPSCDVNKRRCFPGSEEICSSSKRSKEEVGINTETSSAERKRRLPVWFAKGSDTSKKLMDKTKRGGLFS
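Screening of the MLSMR collection measured strand separation of a quenched forked DNA duplex (100 nM) by 20 nM WRN with 2 mM ATP, all final. Compounds were preincubated with enzyme 15 min at room temperature.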
PI5P4K alpha inh = qHTS for Inhibitors of phosphatidylinositol 5-phosphate 4-kinase (PI5P4K); PI5P4Kalpha enzyme, ADP-Glo luminescence, 60 min; active compounds read low; actives 1.2% (n = 330,000); max response, %; active means max response of -50% or lower; inconclusive means between -30% and -50%; inactive means -30% or higher; further: value at the top dose of about 77 µM
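Quantitative HTS of the MLSMR library against PI5P4Kalpha with substrate. ATP added last at 5 microM final; room temperature, 60 minutes. Remaining ATP depleted, ADP converted and read as luminescence.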
FEN1 inh = qHTS Assay for the Inhibitors of Human Flap endonuclease 1 (FEN1). Recombinant FEN1 flap cleavage, fluorescence, 15 min. Potency, µM (series often up to 114 µM), actives largely listed as inhibitors. actives 0.35% (n = 390,000); further: nearly all actives have a fitted effect of over 65% in size
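Enzyme 10 nM, 15 min RT preincubation with compound; start with substrate 50 nM final; reads at 0 and 15 min; qHTS titration, four-parameter Hill fit.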
Tb PGK inh = qHTS Assay to Find Inhibitors of Phosphoglycerate Kinase; PGK/GAPDH coupled, Kinase-Glo luminescence, 60 min; Potency, µM (doses to about 57.5 µM), hits mostly inhibitors; actives 0.043% (n = 380,000); AID 602233, 2012; further: nearly all actives have a fitted effect of over 60% in size
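Luminescent ATP detection (Kinase-Glo Plus) follows a 60-minute room-temperature incubation, with wells lacking PGK as controls. Buffer: 100 mM TEA (pH 7.6), 5 mM MgCl2, 0.01% Tween-20. Coupling enzyme GAPDH (100 nM final) supplies unstable 1,3-BPG in-well.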
GRP78 ERSR act = qHTS for Inducers of the Endoplasmic Reticulum Stress Response (ERSR) in Human Glioma: qHTS. U87-MG GRP78 promoter luciferase reporter, 16 h. Potency, µM, most hits filed as activators. actives 0.02% (n = 420,000). AID 602332, 2012; further: series mostly up to about 76 µM; nearly all actives have a fitted effect of over 35% in size
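Stably transfected U87-MG human glioma cells carrying a GRP78-based luminescent sensor were seeded at 1000 cells/well, pin-dosed with compounds and incubated 16 h. Luciferase reagent was then added, and end-point luminescence was read after 10 min at room temperature.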
ADP-Glo counter = qHTS for Inhibitors of PI5P4K: ADP-Glo counter assay | shares compounds with PI5P4K alpha inh | ADP-Glo detection counter-screen, luciferase luminescence, no enzyme | Potency, µM (highest dose often 76.9 µM), most hits filed as inhibitors | 1,100 tested, under 10 active
Hits are given with their value; [ ] = another dose, or the depositor's remark. Unless noted, the call rests on the fitted dose curve; in most records, active means well fitted curve in the direction sought with a large enough effect; inconclusive means small, poorly fitted or top-dose-only effect, or another doubt; inactive means no such curve, though single readings can be large; an effect the other way counts as inactive or inconclusive.

O=C(NCc1ccccc1)n1cc(P(=S)(c2ccccc2)c2ccccc2)c2ccccc21 was read as Pin1 inh inactive.
COc1ccc(NC(=O)CSc2nnc(-c3ccco3)c(-c3ccco3)n2)cc1OC was read as Pin1 inh inconclusive, WRN inhibitor inactive, PI5P4K alpha inh -52.1, FEN1 inh inactive, Tb PGK inh inactive, GRP78 ERSR act inactive and ADP-Glo counter inactive.
Screening O=C1C=CC(=O)c2c(O)c(Cl)c(Cl)c(O)c21 returned GRP78 ERSR act inactive.
For COc1ccc(N(C(=O)C2CSC(=O)C2)C(C(=O)NC(C)(C)C)c2ccncc2)cc1 (stereo not given) the results were Pin1 inh inactive, WRN inhibitor inactive, PI5P4K alpha inh -78.5, FEN1 inh inactive, Tb PGK inh inactive, GRP78 ERSR act inactive and ADP-Glo counter inactive.
Screening CC(C)CC(OC(=O)CNC(=O)c1ccccc1)C(=O)Nc1cc(C(F)(F)F)ccc1Cl (stereo not given) returned Pin1 inh inactive.
For CC1Cc2ccccc2N1C(=O)CNc1cccc(S(=O)(=O)N2CCCC2)c1 (stereo not given) the results were Pin1 inh inactive, WRN inhibitor inconclusive, PI5P4K alpha inh -66.3, FEN1 inh inactive, Tb PGK inh inactive, GRP78 ERSR act inactive and ADP-Glo counter inactive.
For O=C(COc1cccc2ccccc12)Nc1ccc(Cl)cc1C(=O)O the results were Pin1 inh inactive, WRN inhibitor inactive, PI5P4K alpha inh -54.1, FEN1 inh inactive, Tb PGK inh inactive, GRP78 ERSR act inconclusive and ADP-Glo counter inactive.
For N#C/C(=C\c1ccc2c(c1)OCCO2)C(=O)Nc1nccs1 the results were Pin1 inh inactive, WRN inhibitor inactive, PI5P4K alpha inh inactive, FEN1 inh inactive, Tb PGK inh inactive and GRP78 ERSR act inactive.
CCN1CCCC1CNC(=O)c1cnn(-c2ncc(C)c(-c3ccc(F)cc3)n2)c1C(C)C (stereo not given) was read as GRP78 ERSR act inactive.
Screening COC(=O)c1c(NC(C)=O)sc(C(=O)Nc2ccccc2)c1C returned Pin1 inh inactive, WRN inhibitor inactive, PI5P4K alpha inh inconclusive, FEN1 inh inactive, Tb PGK inh inactive, GRP78 ERSR act inactive and ADP-Glo counter inactive.
Screening COc1cccc(-c2ccnc(-n3ncc(C(=O)NCc4cccnc4)c3C3CC3)n2)c1 returned GRP78 ERSR act inactive.
For COc1ccc(C2Nc3ccccc3C(=O)N2Cc2cccc(Cl)c2)cc1COc1ccc(NC(C)=O)cc1 (stereo not given) the results were Pin1 inh inactive.
`O=c1c2ccccc2cnn1-c1nc2ccccc2[nH]1` gave Pin1 inh inactive, WRN inhibitor inactive, PI5P4K alpha inh -50.1, FEN1 inh inactive, Tb PGK inh 10µM, GRP78 ERSR act inactive and ADP-Glo counter 25.1µM.
COc1ccc(C2Cc3ccccc3C(=O)N2Cc2ccccc2)cc1COc1ccc(NC(C)=O)cc1 (stereo not given) was read as Pin1 inh inactive.
`O=c1cc(-c2ccccc2)[nH]n1-c1nc2ccccc2[nH]1` gave Pin1 inh inconclusive, WRN inhibitor inactive, PI5P4K alpha inh -76.3, FEN1 inh inactive, Tb PGK inh inactive, GRP78 ERSR act inactive and ADP-Glo counter inactive.
Screening COc1cccc(N2CCN(C(=O)c3ccc(CS(=O)c4ccccc4C)o3)CC2)c1 (stereo not given) returned Pin1 inh inactive, WRN inhibitor inactive, PI5P4K alpha inh inactive, FEN1 inh inactive, Tb PGK inh inactive, GRP78 ERSR act inactive and ADP-Glo counter inactive.
Cc1ccc(CSCC(=O)N2CCOCC2)cc1 was read as Pin1 inh inactive, WRN inhibitor inconclusive, PI5P4K alpha inh -51.5, FEN1 inh inactive, Tb PGK inh inactive, GRP78 ERSR act inactive and ADP-Glo counter inactive.
`COc1cccc2c1C(=O)C[C@]1(CCCC[C@@H]1C)O2` gave Pin1 inh inactive, WRN inhibitor inactive, PI5P4K alpha inh inactive, FEN1 inh inactive, Tb PGK inh inactive, GRP78 ERSR act inactive and ADP-Glo counter inactive.
For O=C(C1CC12CCN(Cc1cccc3cccnc13)CC2)N1CCN(Cc2cccs2)CC1 (stereo not given) the results were GRP78 ERSR act inactive.
O=C(O)c1cc2c(N3CCC(Cc4ccccc4)CC3)ncnc2s1 was read as Pin1 inh inactive, WRN inhibitor inactive, FEN1 inh inactive, Tb PGK inh inactive, GRP78 ERSR act inactive and ADP-Glo counter inactive.
For CN(CC(=O)Nc1cccc(F)c1)C(=O)c1cccc(-n2cccc2)c1 the results were Pin1 inh inconclusive, WRN inhibitor 31.6µM, PI5P4K alpha inh -81.9, FEN1 inh inactive, Tb PGK inh inconclusive, GRP78 ERSR act inactive and ADP-Glo counter inactive.
Screening S=C(NCc1ccco1)NCc1ccco1 returned Pin1 inh inactive, WRN inhibitor inactive[11.6 µM], PI5P4K alpha inh -75.7, FEN1 inh inactive, Tb PGK inh inactive, GRP78 ERSR act inactive and ADP-Glo counter inactive.
Screening CCN(CC(=O)N1CCC(C(N)=O)CC1)S(=O)(=O)c1cc(Cl)ccc1Cl returned Pin1 inh inconclusive, WRN inhibitor inactive, PI5P4K alpha inh -52.3, FEN1 inh inactive, Tb PGK inh inactive, GRP78 ERSR act inactive and ADP-Glo counter inactive.
CN(CC(=O)Nc1c(Cl)cccc1Cl)C(=O)c1cccc(-n2cccc2)c1 was read as Pin1 inh inconclusive, WRN inhibitor 50.1µM, PI5P4K alpha inh -78.0, FEN1 inh inactive, Tb PGK inh inconclusive, GRP78 ERSR act inactive and ADP-Glo counter inactive.
Screening CC(=O)c1ccc(-c2cnc3c(NC=O)cc(-c4ccc(S(C)(=O)=O)cc4)cn23)cc1 returned WRN inhibitor inactive, PI5P4K alpha inh inconclusive and GRP78 ERSR act inactive.
Screening COc1ccc(CN2CCCC(n3cc(C(=O)N4CCCCC4)nn3)C2)c(OC)c1C (stereo not given) returned GRP78 ERSR act inactive.
